Several values for one entry are separate records, joined by “and”; a condition that tells them apart may be missing. Equal values may be shown once. Values without a mark were called inactive. Activity calls are given as the source filed them. No stated cut-off is given here; in the data, active means remaining activity below about 50%; inactive means the rest.
Molecular target: Phospholipase D1 (Homo sapiens) (UniProt Q13393)
Assay: PLD1 inhibitors in cells, Calu-1 cells, single concentration (AID 602144);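 further: tested at 200 nM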
Details: cellular PLD1 activity, hits give low values

Sequence of Phospholipase D1 (Homo sapiens) (Q13393 whole entry, looked up): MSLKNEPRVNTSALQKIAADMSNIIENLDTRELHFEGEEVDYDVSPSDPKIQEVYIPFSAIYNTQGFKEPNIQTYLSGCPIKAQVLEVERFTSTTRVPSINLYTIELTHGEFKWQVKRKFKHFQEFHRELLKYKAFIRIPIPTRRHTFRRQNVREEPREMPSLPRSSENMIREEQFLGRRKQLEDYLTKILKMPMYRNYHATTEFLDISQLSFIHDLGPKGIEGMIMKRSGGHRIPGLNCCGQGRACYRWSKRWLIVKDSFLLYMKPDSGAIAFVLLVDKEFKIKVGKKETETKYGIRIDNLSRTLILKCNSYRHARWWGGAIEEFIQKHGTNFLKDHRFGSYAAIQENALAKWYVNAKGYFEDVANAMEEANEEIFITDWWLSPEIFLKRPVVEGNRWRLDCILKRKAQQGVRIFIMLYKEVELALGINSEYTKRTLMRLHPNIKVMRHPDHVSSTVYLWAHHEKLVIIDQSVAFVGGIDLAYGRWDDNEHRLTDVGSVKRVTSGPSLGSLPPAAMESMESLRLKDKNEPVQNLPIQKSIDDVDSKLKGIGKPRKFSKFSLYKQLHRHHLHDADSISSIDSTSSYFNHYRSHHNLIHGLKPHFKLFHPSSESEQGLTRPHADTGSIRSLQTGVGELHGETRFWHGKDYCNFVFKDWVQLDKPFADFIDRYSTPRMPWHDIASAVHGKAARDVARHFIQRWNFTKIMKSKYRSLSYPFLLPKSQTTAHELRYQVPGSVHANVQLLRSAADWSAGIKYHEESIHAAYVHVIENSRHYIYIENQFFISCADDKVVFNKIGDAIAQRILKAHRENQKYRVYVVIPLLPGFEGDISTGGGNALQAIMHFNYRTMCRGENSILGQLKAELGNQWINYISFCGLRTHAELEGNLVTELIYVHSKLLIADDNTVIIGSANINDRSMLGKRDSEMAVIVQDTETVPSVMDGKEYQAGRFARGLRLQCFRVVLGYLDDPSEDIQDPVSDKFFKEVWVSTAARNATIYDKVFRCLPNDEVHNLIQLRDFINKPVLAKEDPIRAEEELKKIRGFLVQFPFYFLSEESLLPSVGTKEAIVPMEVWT
Sequence of Phospholipase D1 (Homo sapiens) (Q13393 whole entry, looked up): as above

Row | Compound | remaining activity
1 | CCCCOc1ccc(C(=O)NCCN2CCC3(CC2)C(=O)NCN3c2cccc(F)c2)cc1 | 110%
2 | Cc1ccccc1C(=O)NCCN1CCC2(CC1)C(=O)NCN2c1cccc(F)c1 | 97.2%
3 | CC(C)[C@@H](CN1CCC2(CC1)C(=O)NCN2c1ccccc1)NC(=O)c1cnc2ccccc2c1 | 18.3% (active)
4 | O=C(NCCN1CCC2(CC1)C(=O)NCN2c1cccc(F)c1)c1ccc2c(c1)C(=O)OC2=O | 102%
5 | C[C@@H](CN1CCC2(CC1)C(=O)NCN2c1ccccc1)NC(=O)[C@@H]1C[C@H]1c1ccccc1 | 70.5%
6 | O=C(Cc1ccccc1Br)NCCN1CCC2(CC1)C(=O)NCN2c1cccc(F)c1 | 100%
7 | O=C(NCCN1CCC2(CC1)C(=O)NCN2c1ccc(Cl)cc1)c1cnc2ccccc2c1 | 94.2%
8 | O=C(c1cccc(F)c1)N(CCN1CCC2(CC1)C(=O)NCN2c1cccc(F)c1)C(=O)c1cccc(F)c1 | 93.5%
9 | O=C(c1ccc2ccccc2c1)N1CCCC1CN1CCC(n2c(=O)[nH]c3ccccc32)CC1 (configuration not stated) | 101% and 112%
10 | Nc1cccc(Cl)c1C(=O)NCCN1CCC2(CC1)C(=O)NCN2c1ccccc1 | 92.9%
11 | O=C(CN1CCC2(CC1)C(=O)NCN2c1ccccc1)c1ccccc1 | 102%
12 | O=C(NCCN1CCC2(CC1)C(=O)NCN2c1ccc(Cl)cc1)c1cc2ccccc2[nH]1 | 61.5%
13 | CC(C)[C@@H](CN1CCC2(CC1)C(=O)NCN2c1ccccc1)NC(=O)c1ccc(Cl)cc1 | 18% (active)
14 | O=C(NCCN1CCC2(CC1)C(=O)NCN2c1ccccc1)c1ccnnc1 | 104%
15 | O=C(NCCCCCCN1CCC2(CC1)C(=O)NCN2c1ccccc1)c1ccc2ccccc2c1 | 131%
16 | C[C@H](CN1CCC2(CC1)C(=O)NCN2c1ccccc1)NC(=O)c1ccc(F)cc1 | 34.8% (active)
17 | CC(C)(C)C(=O)NCCN1CCC2(CC1)C(=O)NCN2c1cccc(F)c1 | 71.8%
18 | O=C(NCCN1CCC2(CC1)C(=O)NCN2c1ccccc1)c1ncc(F)cc1F | 125%
19 | O=C(NCCN1CCC2(CC1)C(=O)NCN2c1ccc(F)cc1)c1cnc2ccccc2c1 | 60.5%

Row | Compound | remaining activity
20 | O=C(NCCN1CCC2(CC1)C(=O)NCN2c1ccccc1)c1ccc2c(c1)C(=O)OC2=O | 103%
21 | O=C(c1ccc2ccccc2c1)N1CC(N2CCC3(CC2)C(=O)NCN3c2ccccc2)C1 | 82.4%
22 | O=C(NCCN1CCC2(CC1)C(=O)NCN2c1ccccc1)c1cnc2ccccc2c1 | 130%
23 | O=C(CCc1ccc(F)cc1)NCCN1CCC2(CC1)C(=O)NCN2c1ccccc1 | 69.5%
24 | O=C(NCCN1CCC2(CC1)C(=O)NCN2c1cccc(F)c1)c1cc2cc(F)ccc2[nH]1 | 44% (active)
25 | CCC(=O)N[C@@H](C)CN1CCC2(CC1)C(=O)NCN2c1ccccc1 | 93.3%
26 | O=C(NCCN1CCC2(CC1)C(=O)NCN2c1ccccc1)c1ncc[nH]1 | 62.9%
27 | C[C@@H](CN1CCC2(CC1)C(=O)NCN2c1ccc(F)c(F)c1)NC(=O)c1cnc2ccccc2c1 | 5.04% (active)
28 | COc1cc(C(=O)NCCN2CCC3(CC2)C(=O)NCN3c2ccccc2)ccc1N | 103%
29 | CC(C)[C@@H](CN1CCC2(CC1)C(=O)NCN2c1ccccc1)NC(=O)c1cc2ccccc2[nH]1 | 1.51% (active)
30 | O=C(NCCN1CCC2(CC1)C(=O)NCN2c1ccccc1)c1cc2cccnc2s1 | 51.1%
31 | CN1CN(c2ccccc2)C2(CCN(CCNC(=O)c3ccc4ccccc4c3)CC2)C1=O | 97.9%
32 | O=C(NCCN1CCC2(CC1)C(=O)NCN2c1ccccc1)c1cccnn1 | 105%
33 | O=C(NCCN1CCC2(CC1)C(=O)NCN2c1ccc(Br)cc1)c1cnc2ccccc2c1 | 94.1%
34 | O=C(NCCN1CCC2(CC1)C(=O)NCN2c1ccccc1)c1cnco1 | 98%
35 | O=C(CCN1CCC2(CC1)C(=O)NCN2c1ccccc1)Nc1ccc(F)cc1 | 125%
36 | CC(C)[C@@H](CN1CCC2(CC1)C(=O)NCN2c1ccccc1)NC(=O)c1ccc2ccccc2c1 | 20.7% (active)
37 | CC(C)[C@@H](CN1CCC2(CC1)C(=O)NCN2c1ccccc1)NC(=O)c1cc2cc(F)ccc2[nH]1 | 6.9% (active)
